Screen size: about 310,000 compounds; about 1,200 (0.39%) were called active. These entries were drawn from the full list. Potency and affinity values are given separately. Values without a mark were called inactive. How the calls were made is not given here.

Results on 97 compounds are retold here after PubChem BioAssay AID1903 (Southern Research Specialized Biocontainment Screening …, 2009).

The test deals with Large T antigen (Simian virus 40) (UniProt P03070). Nature of the test: SV40 large T antigen inhibitors, biochemical (AID 1903). To be noted: SV40 large T antigen ATPase/helicase inhibition assay; at 20 µM; active compounds read high.
Large T antigen (Simian virus 40), sequence (P03070 whole entry, looked up): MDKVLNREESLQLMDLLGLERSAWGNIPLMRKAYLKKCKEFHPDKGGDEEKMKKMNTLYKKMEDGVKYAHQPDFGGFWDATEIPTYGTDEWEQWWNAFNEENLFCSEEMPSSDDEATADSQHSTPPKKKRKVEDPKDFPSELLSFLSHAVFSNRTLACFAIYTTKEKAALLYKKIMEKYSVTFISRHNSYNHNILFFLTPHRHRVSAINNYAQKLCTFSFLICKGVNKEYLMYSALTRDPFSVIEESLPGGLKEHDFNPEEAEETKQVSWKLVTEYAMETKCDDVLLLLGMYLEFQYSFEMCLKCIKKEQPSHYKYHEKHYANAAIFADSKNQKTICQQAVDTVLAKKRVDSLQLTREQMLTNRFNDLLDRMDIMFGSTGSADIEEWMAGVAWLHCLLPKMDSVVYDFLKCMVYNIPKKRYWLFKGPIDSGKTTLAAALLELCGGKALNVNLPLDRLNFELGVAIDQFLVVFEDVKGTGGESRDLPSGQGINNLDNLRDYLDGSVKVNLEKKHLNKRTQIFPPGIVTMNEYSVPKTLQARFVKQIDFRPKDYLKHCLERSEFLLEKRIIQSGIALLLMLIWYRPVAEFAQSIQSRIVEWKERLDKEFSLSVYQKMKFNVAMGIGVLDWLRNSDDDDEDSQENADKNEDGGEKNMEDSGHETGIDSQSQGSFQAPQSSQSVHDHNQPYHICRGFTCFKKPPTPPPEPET
The inhibition is the relative decrease from the control value, in per cent. For the compound `Cc1cccc(/C=C2\CCC(C3CCCC3)C2=O)c1` (configuration not stated), the inhibition was 1.68%. With `CCN(CC)C(=O)c1cc(Cl)ccn1`, the inhibition is -2.78%. As to `O=C(NCC1CCCO1)c1cc(S(=O)(=O)Nc2ccc(Br)cc2)ccc1Cl` (configuration not stated), the inhibition is -4.53%. For `CCOC(=O)C1C(=O)NC(SC)=C(C#N)C1c1ccccc1F` (configuration not stated), the inhibition is 13.4%. As to `COC(=O)C1C(=O)NC(SC)=C(C#N)C1c1ccccc1F` (configuration not stated), the inhibition was 10.2%.

Turning to `COc1ccccc1/C=C(/C(=O)OCC(=O)Nc1cc(C)ccc1C)c1ccccc1`, the inhibition is 5.11%. In the case of `CC1CN=C(Nc2cccc(S(=O)(=O)N(C)C)c2)S1` (configuration not stated) it was 21.1%.

As to `CCOC(=O)C(=CNc1ccc(NC2=NCC(C)S2)cc1)C(=O)OCC` (configuration not stated), the inhibition is 12%. In the case of `Cc1cccc2cc3c(nc12)-c1ccccc1C3=O` it was 7.99%; in that of `Cc1ccc(Cl)c(OC(=O)C2CSC3(C)CCC(=O)N23)c1` (configuration not stated), 28%. On to `CC(C)Sc1nc2ccccc2n1CC(=O)NCc1ccc2c(c1)OCO2`, for which the inhibition is 10.4%. In the case of `O=C(O)/C=C/c1cnn(-c2ccccc2)c1`, the inhibition is 6.6%. Turning to `O=C(c1cnn(-c2ccccc2)c1)c1ccccc1O`, the inhibition was -1.98%. For `CCN(CC)S(=O)(=O)c1ccc(N=Nc2c(N)[nH]c(=O)[nH]c2=O)cc1`, the inhibition was 12.4%. For `O=C(CCn1c(=S)[nH]c2ccccc2c1=O)NCCc1ccccc1`, the inhibition is 4.97%. Consider `O=C(CCn1c(=S)[nH]c2ccccc2c1=O)NCCc1ccc(Cl)cc1`, for which the inhibition is 7.2%. In the case of `CC(=O)NC(CC(=O)N1CCCC1)c1ccccc1` (configuration not stated) it was 21.8%; in that of `O=C(NCc1ccc2c(c1)OCO2)c1ccc2c(c1)S(=O)(=O)c1ccccc1C2=O`, 0.8%. In the case of `Cn1c(=O)oc2cc(S(=O)(=O)NC3CCCCCCC3)ccc21`, the inhibition was -1.85%.

Take `Cn1c(=O)oc2cc(S(=O)(=O)NC3CCCCC3)ccc21`: the inhibition was -17.1%.

Take `CCCCC(=O)Nc1ccc(C(=O)NCCc2ccc(S(N)(=O)=O)cc2)cc1`: the inhibition is 1.78%.

As for `N=c1c2c(ncn1Cc1ccco1)Oc1cc(O)ccc1C2c1ccccc1` (configuration not stated), the inhibition is 26.2%. As for `O=C1NN(c2ccccc2)C(=O)/C1=C\c1ccccc1`, the inhibition was 17.5%. On to `O=C1NN(c2ccccc2)C(=O)/C1=C/c1cccs1`, for which the inhibition is 28.5%. In the case of `COc1ccc(-c2nc(CS(=O)(=O)CC(=O)NCCCc3ccccc3)c(C)o2)cc1` it was -0.82%.

As for `O=C(OCC(=O)N1CCCc2ccccc21)c1cc(S(=O)(=O)N2CCOCC2)ccc1Cl`, the inhibition is 15.5%.

On to `O=C(COc1ccc2ccccc2c1Br)NCc1ccccn1`, for which the inhibition is 9.07%. `Cc1ccc(NS(=O)(=O)c2cc3c4c(c2)CC(=O)N4CCC3)cc1C`: the inhibition was 7.5%.

On to `CCN(CC)S(=O)(=O)c1cc(NS(=O)(=O)c2cccc(Cl)c2)ccc1C`, for which the inhibition is 2.93%. On to `Cc1cccc(C)c1NS(=O)(=O)c1cc2c3c(c1)CC(=O)N3CCC2`, for which the inhibition is -3.87%.

Regarding `CN(C)c1ccc(S(=O)(=O)c2ccc(Cl)cc2)cc1`, the inhibition is 1.2%. For `CN(C)c1ccc(NS(=O)(=O)c2cc(Cl)ccc2Cl)cc1`, the inhibition is 25.6%. As for `Cc1ccc(S(=O)(=O)Nc2ccc(N(C)C)cc2)cc1`, the inhibition was 37.5%. For the compound `O=C(CN1C(=O)C(=O)N(Cc2ccco2)C1=O)c1c[nH]c2ccccc12`, the inhibition was 28.3%. In the case of `C=CCc1ccc(OCCOCCOc2ccccc2[N+](=O)[O-])c(OC)c1` it was -1.8%. On to `C=CCOc1ccc(C2c3c(oc4ccccc4c3=O)C(=O)N2CCCN2CCOCC2)cc1` (configuration not stated), for which the inhibition is 10.1%. In the case of `O=C(COn1nnc2ccc(Cl)cc21)Nc1ccc(F)cc1`, the inhibition is 19.7%. Consider `COc1cc(/C=C2\N=C(C)OC2=O)cc(Cl)c1OC(C)=O`, for which the inhibition is 13.6%.

Consider `CC(=O)NC1CC2CCCC(C1)N2S(=O)(=O)c1cccc(F)c1` (configuration not stated), for which the inhibition is 2.38%.

Consider `COc1ccc(S(=O)(=O)Nc2cccc(-c3ccc4nncn4n3)c2)c(OC)c1`, for which the inhibition is 12.4%. In the case of `Brc1ccc(-c2nc3ncccn3c2NC2CCCCC2)o1` it was 12.4%; in that of `Cc1ccc(Nc2c(-c3ccc(C)o3)nc3ncccn23)cc1`, 33.8%; in that of `Cc1ccc(-n2cc(CCCCCCCCC(=O)O)nn2)cc1`, 8.47%. Take `COc1ccc(/C=N/NC(=O)CN2CCSCC2)c(OC)c1`: the inhibition is 17.5%.

Regarding `COc1ccc(NC(=O)/C=C/C(=O)O)cc1Cl`, the inhibition was 4.09%.

Take `COC(=O)/C=C/C(=O)Nc1cccc(C(F)(F)F)c1`: the inhibition is 17.3%. As to `CCCCC(=O)c1ccc(O)cc1`, the inhibition was 4.42%. For the compound `O=C(CCCC(=O)c1ccc(O)cc1)c1ccc(O)cc1`, the inhibition is 9%.

In the case of `COc1ccc(N2CCN(C(=O)C3COc4ccccc4O3)CC2)cc1` (configuration not stated), the inhibition is 15.2%.

For the compound `O=C(O)CCCC(=O)N(Cc1ccccc1)Cc1ccccc1`, the inhibition was 8.76%. Consider `COc1ccc(OC)c(S(=O)(=O)N2CCC(C(=O)N3CCc4ccccc4C3)CC2)c1`, for which the inhibition was -3.29%.

As to `Cc1ccc(C(=O)Nc2nc(=O)n(C(=O)c3ccccc3Cl)s2)cc1`, the inhibition was 6.99%. With `CN(C)c1ccc(Nc2ccc([N+](=O)[O-])cn2)cc1`, the inhibition was 32.5%. With `COc1ccc(Nc2cc(Nc3ccc(OC)cc3)ncn2)cc1`, the inhibition is 6.82%.

Take `COc1ccc(S(=O)(=O)N2CCCN(CC(=O)Nc3ccc4c(c3)OCO4)CC2)cc1`: the inhibition was -44.5%.

For the compound `O=C(COC(=O)C1=COCCO1)NC1CCCCC1`, the inhibition was 4.07%.

As for `CCOC(=O)C1=C(C)N=c2s/c(=C3/C(=O)Nc4ccccc43)c(=O)n2C1c1ccc(C)cc1` (configuration not stated), the inhibition was 24.6%. For the compound `COC(=O)C1=C(C)N=c2s/c(=C3\C(=O)Nc4ccccc43)c(=O)n2C1c1ccccc1` (configuration not stated), the inhibition is 12.3%. Take `O=C(CCCC(=O)NCCc1ccccc1)NCCc1ccccc1`: the inhibition is 3.18%. For `Cc1ccc(-c2noc(C3CCCN(S(=O)(=O)c4ccc5ccccc5c4)C3)n2)o1` (configuration not stated), the inhibition was -0.86%. Turning to `Cc1ccc(S(=O)(=O)N2CCCC(c3nc(-c4ccc(C)o4)no3)C2)cc1` (configuration not stated), the inhibition was 6.08%.

With `CC(C)(C)c1cc(-c2nc(N)nc(N)n2)cc(C(C)(C)C)c1`, the inhibition is 6.71%. In the case of `COc1cccc(CN2CCCC(N3CCc4ccccc4C3)C2)c1O` (configuration not stated), the inhibition is 11.4%. On to `CC1CCN(C2=C(NS(=O)(=O)c3ccc(Cl)cc3)C(=O)c3ccccc3C2=O)CC1`, for which the inhibition was 16.2%. In the case of `COc1ccc(C(=O)Nc2cccc3ccccc23)cc1` it was 16.2%; in that of `COc1ccc(NC(=O)Nc2ccc(O)c3ccccc23)cc1`, 27.9%. In the case of `CC1(C)Cc2ccccc2C(=C(C#N)C#N)N1` it was 4.69%. As to `CCOC(=O)c1ccc(NC(=O)c2cc3ccccc3o2)cc1`, the inhibition was 8.26%. With `O=C1N/C(=C/c2ccc(Br)cc2)C(O)=C1C=NCc1ccccc1`, the inhibition was 4.99%. `O=C1N/C(=C\c2ccccc2)C(O)=C1C=NCc1ccccc1`: the inhibition was 18.3%. `COC1=C(Nc2ccc(C)cc2)C(=O)c2ccccc2C1=O`: the inhibition is 3.75%. For the compound `COC1=C(Nc2ccccc2)C(=O)c2ccccc2C1=O`, the inhibition was -28.6%. For the compound `Cc1ccc(-c2nc(CS(=O)CC(=O)NCCN3CCOCC3)c(C)o2)cc1` (configuration not stated), the inhibition is -1.85%.

With `CC(=O)Cc1nsc(Nc2ccc(F)cc2)n1`, the inhibition is 5.39%. Take `CCOc1ccc(NC(=O)CN(C)CC(=O)Nc2ccc(Br)cc2F)cc1OCC`: the inhibition is 2.33%. Take `COC(=O)CCCC1=CC2=CC(=O)C(C)(OC(=O)c3ccc(Cl)nc3)C(=O)C2=CO1` (configuration not stated): the inhibition was 23.8%.

In the case of `Cc1ccc(NC(=S)NNc2ccc([N+](=O)[O-])cc2S(=O)(=O)Nc2ccccc2C(=O)O)cc1C`, the inhibition was 31.6%.

With `O=C(O)c1ccccc1Nc1ccc(OC(F)F)cc1`, the inhibition is 10.8%. Regarding `CCN(CC)S(=O)(=O)c1ccc(/C=C/C(=O)OCC(=O)Nc2ccc(S(N)(=O)=O)cc2)cc1`, the inhibition is 0.26%. Take `CC(=O)NC1=NN(c2ccccc2)C(=O)C1`: the inhibition is 13.1%. For `O=C(COc1ccc(Cl)cc1)NC1=NN(c2ccccc2)C(=O)C1`, the inhibition was 18.7%. `COc1ccc(-c2nc3cc(C)ccn3c2NC(=O)c2ccccc2OC)cc1`: the inhibition was 9.33%. Regarding `CNCCc1ccccn1`, the inhibition is 13.3%. As to `COc1ccc(NC(=O)CSCC(=O)NCCc2ccccn2)cc1`, the inhibition is 0.35%. For `COCCN1Cc2cccc(C(=O)Nc3cccnc3)c2C1=O`, the inhibition is 1.93%. Take `COc1cccc(CC(=O)OCC(=O)N(C)CC(=O)Nc2ccc(Cl)c(C(F)(F)F)c2)c1`: the inhibition is 5.39%. Turning to `CCOc1ccccc1N(CC(=O)NC1CCCCC1)C(=O)CCC(=O)Nc1cc(C)ccn1`, the inhibition is -4.71%. With `c1ccc(-c2csc(NC3=NCCCCC3)n2)cc1`, the inhibition was -1.35%. In the case of `Brc1ccc(-c2csc(NNC3=NCCCCC3)n2)cc1` it was 21.1%; in that of `COC(=O)CN1C(=O)S/C(=C/c2ccc(N3CCCCC3)o2)C1=O`, 22.2%. `CCOC(=O)CN1C(=O)S/C(=C/c2ccc(N3CCCCC3)o2)C1=O`: the inhibition was -40.7%.

In the case of `O=C1NC(=O)/C(=C\c2ccc(N3CCOCC3)o2)N1`, the inhibition was 12.2%. Turning to `O=C1NC(=O)/C(=C/c2ccc(N3CCOCC3)o2)N1`, the inhibition is 35.9%.

For the compound `COc1ccc(-c2cn(Cc3ccc(C(N)=O)cc3)c(CCN)n2)cc1`, the inhibition is 15.2%. For the compound `CCc1ccc(N2CC(C(=O)Nc3cc(C)on3)CC2=O)cc1` (configuration not stated), the inhibition was 7.18%. For the compound `COc1ccc(S(=O)(=O)N2CCc3cc4c(cc3C2C)OCCCO4)cc1` (configuration not stated), the inhibition was -0.77%. With `O=C(/C=C/c1cccc([N+](=O)[O-])c1)NCC1CCCO1` (configuration not stated), the inhibition was 1.2%.
